Pf Dd2 inh = P. falciparum Dd2 growth inhibitors, primary screen, SYBR Green fluorescence, single dose replicates. 72 h; active compounds read low. activity change, % at 10 µM. 2.3% of 94,000 active. AID 1159554, 2015; in the data active = activity change below about -80%
C diff growth = C. difficile growth inhibitors, primary screen, HTS; Clostridium difficile clinical isolate growth, OD600, 24 h; active compounds read low; growth activity, negative = inhibition, % at 16 µg/mL (by protocol); 0.25% of 86,000 active; AID 1259249, 2017;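 active = mean growth activity at or below -80% and every replicate also at or below -80%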
T cruzi growth = T. cruzi intracellular proliferation inhibitors, primary screen, cell-based, beta-gal Tulahuen parasites, NIH3T3 host, luminescence; T. cruzi beta-gal in NIH3T3, GalScreen luminescence, 90 h; inhibition, % at 8.34 µM; 5.9% of 77,000 active; AID 624255, 2012;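 active = mean inhibition above about 93%, with at least 55% of replicates each passing it, limit read from the data, passing the limit was not always enough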
Of the large screens only hits and unclear results are named; the others gave an inactive call. Rows were chosen to be rich in hits. Some 6.8% of all compounds tested hit in one or more screens of this group.

C[C@@H]1CN([C@H](C)CO)C(=O)c2cc(NC(=O)C3CCCCC3)ccc2O[C@@H](C)CCCCO[C@@H]1CN(C)C(=O)C1CCCCC1	none
CCCN1C[C@H](C)[C@@H](OC)CN(C)C(=O)c2cc(NC(=O)COC)ccc2OC[C@@H]1C	none
C[C@H]1CN([C@@H](C)CO)C(=O)c2cc(NC(=O)CCC(F)(F)F)ccc2O[C@@H]1CN(C)Cc1ccc(C(=O)Nc2ccccc2N)cc1	Pf Dd2 inh -86 (no result: T cruzi growth)
C[C@@H]1CN([C@H](C)CO)C(=O)c2cc(NC(=O)C3CC3)ccc2O[C@H]1CN(C)C(=O)Nc1ccc(F)cc1	none
C[C@H](CO)N1C[C@H](C)[C@H](CN(C)Cc2ccc(C(=O)Nc3ccccc3N)cc2)Oc2c(NC(=O)Nc3cccc4ccccc34)cccc2C1=O	Pf Dd2 inh inconclusive (no result: T cruzi growth)
Cc1noc(C)c1S(=O)(=O)N(C)C[C@H]1OCCCC[C@H](C)Oc2ccc(NC(=O)c3ccccc3)cc2C(=O)N([C@@H](C)CO)C[C@@H]1C	Pf Dd2 inh -86
C[C@@H]1CN([C@@H](C)CO)S(=O)(=O)c2ccc(C#CC3CCCC3)cc2O[C@H]1CN(C)Cc1cccnc1	none
Cc1ccc(S(=O)(=O)N[C@@H]2C=C[C@@H](CC(=O)O)O[C@@H]2CO)cc1	none
COc1ccc(NC(=O)Nc2ccc3c(c2)CC(=O)N([C@@H](C)CO)C[C@H](C)[C@@H](CN(C)Cc2ccc(C(=O)Nc4ccccc4N)cc2)O3)cc1	Pf Dd2 inh -88 (no result: T cruzi growth)
COc1ccc2c3c([nH]c2c1)[C@@H](CO)N(Cc1cccc(F)c1)CC31CN(C(C)=O)C1	Pf Dd2 inh -85 (no result: T cruzi growth)
C[C@@H]1CN([C@H](C)CO)C(=O)c2cccc(NS(=O)(=O)c3ccc(Cl)cc3)c2O[C@@H]1CN(C)Cc1ccccc1	none
C[C@@H]1CN([C@@H](C)CO)C(=O)c2cc(NC(=O)Nc3ccccc3)ccc2O[C@@H](C)CCCCO[C@@H]1CN(C)C(=O)C1CCCCC1	Pf Dd2 inh -84
C[C@@H]1CCCCO[C@@H](CN(C)C(=O)Nc2ccc3c(c2)OCO3)[C@H](C)CN([C@H](C)CO)C(=O)c2cc(NC(=O)Nc3ccc(C(F)(F)F)cc3)ccc2O1	none
Cc1ccc(S(=O)(=O)Nc2ccc3c(c2)C(=O)N([C@H](C)CO)C[C@@H](C)[C@@H](CN(C)C(=O)NC2CCCCC2)OCCCC[C@@H](C)O3)cc1	none
Cn1cnc(S(=O)(=O)N2CCCCN3[C@H](CO)[C@H](c4ccc(-c5ccccc5)cc4)[C@@H]3C2)c1	none
C[C@H]1CCCCO[C@@H](CN(C)C(=O)C2CCCCC2)[C@@H](C)CN([C@@H](C)CO)C(=O)c2cc(NC(=O)Nc3ccccc3)ccc2O1	Pf Dd2 inh -88
COc1ccc2c3c(n(C)c2c1)[C@@H](CO)N(C(=O)Cc1ccccc1)CC31CCN(C(C)=O)CC1	none (no result: T cruzi growth)
Cc1ccc(S(=O)(=O)Nc2ccc3c(c2)C(=O)N([C@@H](C)CO)C[C@H](C)[C@@H](CN(C)C)OCCCC[C@@H](C)O3)cc1	none
COc1cccc(NC(=O)N2[C@@H](CO)[C@@H](c3ccccc3)[C@@H]2CNC(C)C)c1	Pf Dd2 inh -89
COc1ccc(CN(C)C[C@H]2OCCCC[C@@H](C)Oc3ccc(NC(=O)c4ccncc4)cc3C(=O)N([C@@H](C)CO)C[C@H]2C)cc1	none
C[C@@H]1CCCCO[C@H](CN(C)CC2CCCCC2)[C@H](C)CN([C@@H](C)CO)C(=O)c2cc(NC(=O)Nc3cccc4ccccc34)ccc2O1	Pf Dd2 inh -88
C[C@@H]1CN([C@H](C)CO)C(=O)c2ccccc2-c2ccccc2CO[C@H]1CN(C)S(=O)(=O)c1ccc(Cl)cc1	none
O=C(C[C@@H]1CC[C@@H]2[C@H](COC[C@@H](O)CN2C(=O)C2CCCC2)O1)NCc1ccncc1	none (no result: C diff growth)
CC(C)NC(=O)Nc1cccc2c1O[C@H](CN(C)Cc1ccc(C(=O)Nc3ccccc3N)cc1)[C@H](C)CN([C@@H](C)CO)C2=O	Pf Dd2 inh -84 (no result: T cruzi growth)
Cc1ccc(-c2ccc([C@@H]3[C@H](CO)N4CCCCN(S(=O)(=O)c5ccccc5C)C[C@@H]34)cc2)cc1	Pf Dd2 inh -82
C[C@@H]1CCCCO[C@H](CN(C)C(=O)C2CCCCC2)[C@@H](C)CN([C@@H](C)CO)C(=O)c2cc(NC(=O)Cc3ccccc3)ccc2O1	Pf Dd2 inh -85
C[C@@H]1CN([C@@H](C)CO)S(=O)(=O)c2ccc(C#CC3(O)CCCC3)cc2O[C@H]1CN(C)C(=O)c1cccnc1	none
C[C@@H]1CN([C@H](C)CO)S(=O)(=O)c2ccc(C#Cc3ccccc3F)cc2O[C@H]1CN(C)C(=O)Cc1ccncc1	none (no result: T cruzi growth)
C[C@H](CO)N1C[C@H](C)[C@H](CN(C)Cc2ccc(C(=O)Nc3ccccc3N)cc2)Oc2c(NC(=O)Nc3ccc(F)cc3)cccc2C1=O	none (no result: T cruzi growth)
CS(=O)(=O)Nc1ccc2c(c1)[C@H]1C[C@@H](CC(=O)NCc3ccc(Cl)cc3)O[C@H](CO)[C@H]1O2	none
COc1ccc(NC(=O)N(C)C[C@H]2OCCCC[C@H](C)Oc3ccc(NC(=O)Nc4ccc(C(F)(F)F)cc4)cc3C(=O)N([C@@H](C)CO)C[C@H]2C)cc1	none
CCC(=O)N(C)C[C@H]1Oc2cc(C#Cc3ccncc3)ccc2S(=O)(=O)N([C@H](C)CO)C[C@@H]1C	none
CCC(=O)N(C)C[C@@H]1Oc2cc(-c3ccccc3)ccc2S(=O)(=O)N([C@@H](C)CO)C[C@@H]1C	none
C[C@H]1CN([C@@H](C)CO)C(=O)Cc2cc(NC(=O)Nc3ccc(F)cc3)ccc2O[C@H]1CN(C)Cc1ccc(C(=O)Nc2ccccc2N)cc1	Pf Dd2 inh -83 (no result: T cruzi growth)
O=C(c1ccccn1)N1C[C@@H]2[C@H](c3ccccc31)[C@H](CO)N2C(=O)c1ccccn1	none
C[C@H]1CN([C@@H](C)CO)C(=O)c2cc(NC(=O)Cc3cn(C)c4ccccc34)ccc2O[C@H]1CN(C)S(=O)(=O)c1ccccc1	Pf Dd2 inh -91
CC(=O)N(C)C[C@H]1Oc2cc(C#CCC3CCCC3)ccc2S(=O)(=O)N([C@H](C)CO)C[C@H]1C	none
OC[C@@H]1[C@@H](c2ccc(-c3ccccc3F)cc2)[C@@H]2CN(Cc3cccnc3)CCCCN12	none
C[C@H](CO)N1C[C@H](C)[C@@H](CN(C)Cc2ccc(Cl)c(Cl)c2)Oc2ccc(N(C)C)cc2C1=O	none
CO[C@H]1CN(C)C(=O)c2ccc(NC(=O)c3ccc4c(c3)OCO4)cc2OC[C@H](C)N(CCC(F)(F)F)C[C@H]1C	none (no result: C diff growth)
COc1ccccc1S(=O)(=O)N(C)C[C@H]1OCc2cn(nn2)CCCC(=O)N([C@@H](C)CO)C[C@@H]1C	Pf Dd2 inh -89.2 (no result: C diff growth)
COc1ccccc1C#Cc1ccc([C@@H]2[C@@H](CO)N3CCCCN(C(=O)C4CCC4)C[C@H]23)cc1	none
COc1ccc(S(=O)(=O)Nc2ccc3c(c2)C(=O)N([C@@H](C)CO)C[C@@H](C)[C@H](CN(C)S(=O)(=O)c2ccccc2)OCCCC[C@H](C)O3)cc1	none (no result: T cruzi growth)
C[C@H]1CN([C@@H](C)CO)S(=O)(=O)c2ccc(/C=C/c3ccccc3)cc2O[C@H]1CN(C)C(=O)Nc1ccc(F)cc1	none

From PubChem BioAssay
